From PubChem BioAssay
TDP1 cell noCPT – qHTS for Inhibitors of human tyrosyl-DNA phosphodiesterase 1 (TDP1): qHTS in cells in absence of CPT. DT40 Tdp1-/- hTDP1 cells, no CPT, ATP luminescence, 48 h. Potency, µM (top dose mostly 46.2 µM), for inactives: top-dose activity change, negative = growth inhibition, most hits filed as inhibitors. hit rate 15% among 420,000. AID 686978, 2013; note: potency is the fitted concentration of half-maximal effect; nearly all actives have a fitted effect of over 55% in size
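Chicken DT40 Tdp1-/- cells stably complemented with human TDP1 were seeded at 400 cells/well with DMSO in place of 20 nM camptothecin. After compound pinning, cells grew at least 48 hr at 37 °C; viability read by CellTiter-Glo luminescence.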
HT1080 IDH1KD tx – HT-1080 IDH1 knockdown cell toxicity (counter line) | HT-1080 IDH1 knockdown viability, ATP luminescence, 48 h | hit rate 2% among 360,000 | AID 686971 | Potency, µM (highest dose often 46.1 µM), for the others: at the highest dose activity, negative = toxicity, actives largely listed as cytotoxic;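 note: potency is the fitted concentration of half-maximal effect; 0% = DMSO wells and -100% = cell-free medium wells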
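CellTiter-Glo luminescence after 48 h compound exposure at 37 degrees C of IDH1-knockdown HT-1080 cells in 5% FBS RPMI. %Activity scaled between DMSO wells and cell-free media wells, with curves fitted and assigned curve classes.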
HT1080-NT tox – kills 2HG-producing HT-1080-NT fibrosarcoma cells; HT-1080-NT fibrosarcoma viability, CellTiter-Glo ATP luminescence, 48 h; Potency, µM (titrated, usually from 46.1 µM), without a hit: top-dose activity, negative = less viability, actives largely listed as cytotoxic; hit rate 1.6% among 360,000; AID 686970;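 note: NT is the 2HG producing partner of a matched IDH1 knockdown line; potency is the fitted concentration of half-maximal effect; 0% = DMSO-treated cells and -100% = media-only wells without cells; nearly all actives have a fitted effect of over 55% in size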
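HT-1080-NT; 750 cells/well; 5% FBS RPMI; 48 h compound, 37 degrees C; CellTiter-Glo luminescence; curve fitting and curve-class assignment.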
IL1B secr inh – inflammasome signaling inhibition, IL-1 beta readout; THP-1 LPS/ATP IL-1B secretion, AlphaLISA, 16 h; stronger effect = lower value; activity change, % at 57.5 µM; hit rate 4.7% among 360,000; in the data active = activity change below about -50%; inconclusive = mostly about -30% to -49%
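THP-1 cells pretreated 1 hr with compounds (up to 57.5 uM final), then stimulated with LPS (250 ng/mL final) plus ATP (1.25 mM final); secreted IL-1B measured by AlphaLISA after 16 hr, decreased signal indicating inhibition.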
DT40 TDP1 CPT – growth inhibition of DT40 Tdp1-/-;hTDP1 cells with camptothecin (screen for TDP1 inhibitors). chicken DT40 Tdp1-/-;hTDP1 cells + 20 nM CPT, ATP luminescence, 48 h. Potency, µM (highest dose often 46.2 µM), for inactives: top-dose activity change, negative = growth inhibition, usual class: inhibitors. hit rate 12% among 420,000; note: potency is the fitted concentration of half-maximal effect; nearly all actives have a fitted effect of over 55% in size
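Chicken DT40 Tdp1-/- cells complemented with human TDP1, 400 cells/well, exposed to compounds plus 20 nM camptothecin for at least 48 h at 37 C; viability read as ATP content by CellTiter-Glo luminescence.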
The depositor's hits bear a star; ? = inconclusive; . = no result given; [ ] = remark or other dose. This is a sample that favours compounds with a hit; in the whole collection about 19% have one here. Unless noted, calls come from the whole dose curve; as a rule, active = well fitted curve in the direction sought with a large enough effect; inconclusive = small, poorly fitted or top-dose-only effect, or another doubt; inactive = no such curve, though single readings can be large; an effect the other way counts as inactive or inconclusive. Unless noted, % is set by controls: 0 for no effect and ±100 for the full control effect.

SMILES	TDP1 cell noCPT	HT1080 IDH1KD tx	HT1080-NT tox	IL1B secr inh	DT40 TDP1 CPT
CCC(C)NC(=O)c1ccc2nc(-c3cccs3)c(-c3cccs3)nc2c1 (centres undefined)	13µM*	.	.	.	10µM*
Cc1ccc(-c2nc3cc(NC(=O)c4cc5ccccc5o4)ccc3o2)cc1	?	.	.	.	-20%
CCN1CCN(c2ncnc3sc(C(=O)Nc4ccccc4F)c(C)c23)CC1	-27%	-12%	-10%	-16	-10%
Cc1ccc2oc(=O)c3cnn(CC(=O)N4CCN(c5cc(Cl)ccc5C)CC4)c3c2c1	16µM*	.	.	.	?
C/C(=N\NC(=O)C(O)(c1ccccc1)c1ccccc1)c1ccc(C)o1	18µM*	-17%	-18%	7	?
COc1cc(-c2nnc(SCC3(c4ccccc4)OCCO3)o2)cc(OC)c1OC	?	-5%	0%	-27	?
COc1ccc(C(=O)N2CCC(C(=O)N3CCN(Cc4ccccc4)CC3)CC2)cc1	-5%	-1%	4%	-3	13%
CC(=O)N1c2ccc(S(=O)(=O)N3CCC(C(=O)Nc4cccc(Cl)c4)CC3)cc2CC1C (centres undefined)	2.1µM*	?	-2%	15	2.1µM*
CCOc1cc(-c2sc(Nc3ccc(CC)cc3)n[n+]2-c2ccccc2)ccc1OC	18µM*	-1%	-10%	2	16µM*
COc1cc(/C=N/Nc2ccccn2)cc(OC)c1O	?	-21%	-11%	-100*	?
C#CC(=O)N(c1cccc(OC)c1)C(C(=O)NC1CCCC1)c1cccs1 (centres undefined)	2.3µM*	40µM*	0.25µM*	-102*	1µM*
OCC[C@H]1C[C@@H](O)[C@H](O)[C@@]2(CCCCO2)O1	10%	15%	17%	1	3%
Cc1ccc(NC(=O)CCC(=O)N/N=C/c2cccnc2)cc1	?	8%	3%	11	-16%
COc1cc(/C=C/C(=O)OCC(=O)N(CC(C)C)c2c(N)n(Cc3ccccc3)c(=O)[nH]c2=O)ccc1O	?	?	-6%	50	?
O=C(C1CCCN(S(=O)(=O)c2ccc(F)cc2)C1)N1CCCCCC1 (centres undefined)	8.2µM*	-6%	5%	11	12µM*
COc1cc(CNc2ccc3[nH]c(=O)[nH]c3c2)ccc1OCc1cccc(C)c1	?	-27%	?	-76*	?
Cc1ccc(C)c(N(CC(=O)NC2CCCC2)C(=O)c2csnn2)c1	9%	6%	18%	2	6%
CC(C)c1ccc(OCC(=O)NCC(c2ccc(Cl)cc2)N2CCOCC2)cc1 (centres undefined)	18µM*	.	.	.	?
Cc1ccc(S(=O)(=O)N(C)C[C@H]2Oc3ccc(NC(=O)C4CCCCC4)cc3C(=O)N([C@H](C)CO)C[C@H]2C)cc1	21µM*	?	?	-69*	26µM*
COc1ccc(NC(=O)CSc2nc3n[nH]c(C)c3c(=N)n2-c2ccc(Cl)c(C)c2)cc1OC	?	16%	7%	-19	-16%
O=C(NCCc1ccc(Cl)cc1)c1cccc(S(=O)(=O)N2CCCC2)c1	?	-15%	-17%	13	?
Cn1c(-c2ccncc2)nc2cc(C(=O)N[C@H]3CCCCNC3=O)cc(NC(=O)C3CCC3)c21	?	.	.	.	-4%
Cc1ccccc1NC(=S)NC(NC(=O)c1ccco1)C(Cl)(Cl)Cl (centres undefined)	-14%	-7%	4%	?	3%
CCCCn1c(CNC(=O)c2ccc(OC)cc2)nnc1SCC(=O)Nc1ccccc1	-17%	.	.	.	-10%
Cc1ccc2[nH]cc(C(c3ccccc3)c3cccs3)c2c1 (centres undefined)	18µM*	.	.	.	?
SMILES	TDP1 cell noCPT	HT1080 IDH1KD tx	HT1080-NT tox	IL1B secr inh	DT40 TDP1 CPT
CCCCC(=O)Nc1nc(C)c(-c2csc(Nc3cc(OC)ccc3OC)n2)s1	?	?	-9%	-25	6.5µM*
O=C(CN1CC[n+]2c(-c3cccs3)csc21)c1ccc(Br)cc1	3.7µM*	-2%	-6%	?	1.8µM*
O=C(C1CCCCC1)N1C[C@H](n2cc(C3CC3)nn2)[C@@H](O)C[C@@H]1c1ccc(Cl)cc1	-29%	11%	-2%	22	-18%
CCCCN1C(N)=NC[C@@H]1c1ccccc1	13µM*	-6%	-2%	-12	16µM*
COc1ccc(-c2nc(NCCCN(C)C)c3ccccc3n2)cc1	?	-6%	-23%	?	-25%
CCc1ccc(/C=N\n2cnnc2)cc1	3%	3%	0%	28	-3%
Cc1ccc(CN2C[C@H](Sc3ccccn3)C[C@H]2C(=O)Nc2ccc3sc(C)nc3c2)cc1	-13%	.	.	.	3%[9.04 µM]
Cc1ccccc1Cn1cc(S(=O)(=O)CC(=O)Nc2nccs2)c2ccccc21	?	-22%	?	-64*	?
O=C(c1ccccc1)N1CCN(C(=O)c2nn3c(C(F)(F)F)cc(-c4ccco4)nc3c2Br)CC1	?	-3%	13%	-65*	?
CCOc1ccc(C(=O)c2ccc(OCC)c(N)c2)cc1N	29µM*	-18%	-1%	?	?
c1ccc(CNc2nc3ccccc3[nH]2)cc1	18µM*	-2%[9.24 µM]	?	-60*	?
O=c1[nH]c(CSc2cccc[n+]2[O-])nc2ccccc12	?	0%	0%	63	10µM*
Cc1nc(N2CCCC2)ncc1C(=O)NCc1cccc(Cl)c1	-5%	.	.	.	-25%
CC1CCN(CCOCCOc2ccc(Cl)cc2Br)CC1	21µM*	?	?	?	13µM*
O=C1c2c(-c3ccc(Br)cc3)noc2CCN1Cc1cn(Cc2ccccc2)nn1	18µM*	?	?	-8	?
CN1CCN(S(=O)(=O)c2cccc(C(=O)N(C)Cc3c(F)cccc3Cl)c2)CC1	?	-1%	-4%	5	?
